Measurements: the supplement of paper PMC3545927
This is one part of the list. The hit rate among all sequences tested is not known here.

B1: HC2570 (peptide)
chain: CASTPCSAHVAGNASASA
B2: HC1147 (peptide)
chain: CASGSWLRDIAGNASASA
B3: HC757 (peptide)
chain: CAVDFIPVENAGNASASA
B4: FS-286 (peptide)
chain: CAQQSRSKRGAGNASASA
B5: FS-313 (peptide)
chain: CAVTVRWKRGAGNASASA
B6: FS-474 (peptide)
chain: CAPNSPSKRGAGNASASA
B7: FS-1177 (peptide)
chain: CAVLQRSKRGAGNASASA
B8: FS-790 (peptide)
chain: CAHCSRSKRPAGNASASA
B9: FS-1377 (peptide)
chain: CAMWERYCRGAGNASASA
B10: HC475 (peptide)
chain: CAIRMYVGGVAGNASASA
B11: HC404 (peptide)
chain: CAWHYPPKPCAGNASASA
B12: HC917 (peptide)
chain: CADSSVLCECAGNASASA
B13: HC141 (peptide)
chain: CAEVVTATWVAGNASASA
B14: HC1310 (peptide)
chain: CAETWKKPDYAGNASASA
B15: HC2074 (peptide)
chain: CAVVCCSMKYAGNASASA
B16: HC2023 (peptide)
chain: CAVVACSMSYAGNASASA
B17: FS-302 (peptide)
chain: CASRGRRRRRAGNASASA
B18: FS-1081 (peptide)
chain: CASKGRIRRRAGNASASA
B19: FS-1490 (peptide)
chain: CASRSRRRRRAGNASASA
B20: HC889 (peptide)
chain: CACVTQTVDFAGNASASA
B21: HC591 (peptide)
chain: CAIPPLNVRGAGNASASA
B22: FS-3173 (peptide)
chain: CARTRRALSDAGNASASA
B23: FS-2834 (peptide)
chain: CARTRRLLDKAGNASASA
B24: HC462 (peptide)
chain: CAITPRCLVDAGNASASA
B25: FS-3110 (peptide)
chain: CARTPRGLDDAGNASASA
B26: FS-2097 (peptide)
chain: CARTRRLLWAAGNASASA
B27: FS-2832 (peptide)
chain: CARTPRPGEQAGNASASA
B28: FS-2615 (peptide)
chain: CARTRRHLHDAGNASASA

Biological target: furin, P09958
Sequence (P09958 whole entry): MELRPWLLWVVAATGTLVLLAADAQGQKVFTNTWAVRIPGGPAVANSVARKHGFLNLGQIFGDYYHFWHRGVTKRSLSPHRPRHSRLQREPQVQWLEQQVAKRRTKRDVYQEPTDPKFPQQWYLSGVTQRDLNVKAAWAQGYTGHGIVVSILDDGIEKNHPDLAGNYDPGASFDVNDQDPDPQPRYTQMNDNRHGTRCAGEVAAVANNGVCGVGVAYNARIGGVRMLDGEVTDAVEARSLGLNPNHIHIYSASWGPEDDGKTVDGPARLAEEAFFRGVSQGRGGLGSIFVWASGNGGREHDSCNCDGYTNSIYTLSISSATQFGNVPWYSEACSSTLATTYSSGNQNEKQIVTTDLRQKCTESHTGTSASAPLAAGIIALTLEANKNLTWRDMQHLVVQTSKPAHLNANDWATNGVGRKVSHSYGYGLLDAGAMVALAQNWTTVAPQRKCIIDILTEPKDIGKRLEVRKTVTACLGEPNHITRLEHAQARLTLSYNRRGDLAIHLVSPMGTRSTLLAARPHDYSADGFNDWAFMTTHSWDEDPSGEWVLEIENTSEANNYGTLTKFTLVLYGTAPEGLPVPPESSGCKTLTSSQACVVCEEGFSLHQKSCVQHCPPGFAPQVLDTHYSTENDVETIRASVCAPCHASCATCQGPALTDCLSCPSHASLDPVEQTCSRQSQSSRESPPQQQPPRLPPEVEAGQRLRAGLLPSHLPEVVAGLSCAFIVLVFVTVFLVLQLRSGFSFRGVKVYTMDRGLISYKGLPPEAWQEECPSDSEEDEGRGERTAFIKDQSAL
Experiment: furin cleavage Z-score vs untreated control; higher = more cleavage, active = 3.5 or more, inactive = 1 or less, 8 variable residues between constant flanks
Procedure, shortened: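 Magnetic beads held 8-mer peptides by the N-terminus, each fused to a cDNA oligonucleotide, and purified furin was added for 7.5, 15 or 30 min. Released DNA was sequenced after PCR adapter tagging. The cleavage Z-score is the log count relative to furin-free reactions, lowess-adjusted and divided by median absolute deviation.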
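Further: purified furin at 1:10 enzyme:substrate in 50 mM HEPES pH 7.5.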

Sequence	furin cleavage Z-score (7.5 min)	furin cleavage Z-score (15 min)	furin cleavage Z-score (30 min)
B1	0.366 (inactive)	0.384 (inactive)	0.66 (inactive)
B2	-1.83 (inactive)	-1.36 (inactive)	0.113 (inactive)
B3	-0.627 (inactive)	-0.626 (inactive)	-2 (inactive)
B4	7.44 (active)	8.25 (active)	7.09 (active)
B5	10.9 (active)	12.2 (active)	8.51 (active)
B6	0.58 (inactive)	-0.142 (inactive)	0.811 (inactive)
B7	10.8 (active)	9.33 (active)	7.91 (active)
B8	0.521 (inactive)	0.407 (inactive)	-1.15 (inactive)
B9	1.18	1.38	0.416 (inactive)
B10	-0.513 (inactive)	-1.17 (inactive)	-0.0738 (inactive)
B11	2.21	0.243 (inactive)	-0.391 (inactive)
B12	-0.488 (inactive)	0.33 (inactive)	-0.601 (inactive)
B13	0.437 (inactive)	0.0461 (inactive)	-0.276 (inactive)
B14	-0.221 (inactive)	-1.55 (inactive)	-1.15 (inactive)
B15	0.109 (inactive)	0.25 (inactive)	0.72 (inactive)
B16	1.53	0.103 (inactive)	1.35
B17	4.34 (active)	2.4	4.26 (active)
B18	8.99 (active)	8.1 (active)	8.52 (active)
B19	8.08 (active)	8.87 (active)	7.6 (active)
B20	0.399 (inactive)	-1.73 (inactive)	0.371 (inactive)
B21	-2.18 (inactive)	-0.0771 (inactive)	-0.417 (inactive)
B22	7.04 (active)	8.87 (active)	6.82 (active)
B23	-0.433 (inactive)	-1.53 (inactive)	-0.417 (inactive)
B24	-0.371 (inactive)	-0.729 (inactive)	-2.3 (inactive)
B25	5.13 (active)	6.18 (active)	6 (active)
B26	-0.0202 (inactive)	0.591 (inactive)	-0.328 (inactive)
B27	-0.162 (inactive)	-0.138 (inactive)	-0.877 (inactive)
B28	7.74 (active)	9.2 (active)	8.75 (active)
